Data taken from ChEMBL document CHEMBL1961873, “Compounds: GSK PKIS; Assays: Nanosyn kinase panel” (2012).

These molecules were tested against RAC-alpha serine/threonine-protein kinase (Homo sapiens) (UniProt P31749). Conditions: at 0.1 µM.
RAC-alpha serine/threonine-protein kinase (Homo sapiens), sequence (P31749 whole entry): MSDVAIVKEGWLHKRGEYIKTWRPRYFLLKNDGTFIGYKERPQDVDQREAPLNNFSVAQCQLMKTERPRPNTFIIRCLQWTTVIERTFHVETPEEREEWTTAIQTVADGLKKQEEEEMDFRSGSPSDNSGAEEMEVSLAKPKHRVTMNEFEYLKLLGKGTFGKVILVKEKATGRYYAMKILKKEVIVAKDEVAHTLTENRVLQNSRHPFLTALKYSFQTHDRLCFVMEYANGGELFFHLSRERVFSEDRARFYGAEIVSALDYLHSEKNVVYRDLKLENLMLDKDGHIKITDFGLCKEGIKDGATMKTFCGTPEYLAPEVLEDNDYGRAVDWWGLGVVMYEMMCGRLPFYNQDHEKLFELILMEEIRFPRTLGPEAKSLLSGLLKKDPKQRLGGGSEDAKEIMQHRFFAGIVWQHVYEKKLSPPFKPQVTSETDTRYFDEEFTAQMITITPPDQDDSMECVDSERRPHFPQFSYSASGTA

| SMILES | inhibition |
| --- | --- |
| COc1ccccc1Nc1ncc(-c2ccccc2)o1 | 1.37% |
| CN(C)c1cc2c(Nc3ccc4nc(Cc5ccccc5)[nH]c4c3)ncnc2cn1 | 1.02% |
| CCn1c(-c2nonc2N)nc2c(N3CCCC3)nccc21 | -2.09% |
| CC1=C(C(=O)Nc2ccc3[nH]ncc3c2)C(c2ccc3ccccc3c2)CC(=O)N1 (stereo unspecified) | 0.52% |
| CNC(=O)c1cncc(/C=C/c2c(Cl)cccc2Cl)c1 | -2.98% |
| Cc1ccc(NC(=O)c2ccnc(N3CCCC3)c2)cc1-c1ccc(C(=O)NCC2CC2)cc1 | -2.27% |
| NS(=O)(=O)c1ccc(N/N=C2\C(=O)Nc3ccc(C(=O)NCCc4c[nH]cn4)cc32)cc1 | 1.49% |
| O=C1NC(=O)C(N2CCc3ccccc32)=C1c1ccc(Cl)cc1 | 1.09% |
| CCn1c(-c2nonc2N)nc2c(C#CC(C)(C)O)nc(CN3CCCC3)cc21 | 8.37% |
| COc1cc2ncn(-c3cc(OCc4ccccc4C(F)(F)F)c(C(N)=O)s3)c2cc1OC | -2.43% |
| Nc1nc(-c2ccccn2)c(-c2ccc3ncccc3n2)s1 | 0.97% |
| O=C1NC(=O)C(c2ccccc2Cl)=C1Nc1cccc(O)c1 | 0.96% |
| O=C(Nc1n[nH]c2nc(-c3ccco3)c(Br)cc12)C1CC1 | 0.59% |
| COc1ccc(-c2ccncc2)cc1C(N)=O | 0.88% |
| Nc1ncnc2occ(-c3ccc(NC(=O)Nc4cc(C(F)(F)F)cc(C(F)(F)F)c4)cc3)c12 | -0.23% |
| Cc1nn(C)c2cc(N(C)c3ccnc(Nc4cccc(S(N)(=O)=O)c4)n3)ccc12 | 0.47% |
| [O-][S+]1CCN(Cc2ccc(-c3ccc4ncnc(Nc5ccc(OCc6ccccc6)c(F)c5)c4c3)o2)CC1 | 0.83% |

| SMILES | inhibition |
| --- | --- |
| Cn1cc(C=C2C(=O)Nc3cccnc32)c2ccccc21 | 0.73% |
| CC1=C(C(=O)Nc2ccc3[nH]ncc3c2)C(c2ccc(Cl)c(Cl)c2)CC(=O)N1 (stereo unspecified) | -0.08% |
| NC(=O)c1cccc(Nc2nccc(Nc3cccc4[nH]ncc34)n2)c1 | -2.33% |
| CS(=O)(=O)CCNCc1ccc(-c2ccc3ncnc(Nc4ccc(OCc5cccc(F)c5)c(C(F)(F)F)c4)c3c2)o1 | 1.75% |
| Nc1nc(-c2ccc3c(c2)C(=Cc2cc(Br)c(O)c(Br)c2)C(=O)N3)cs1 | -2.07% |
| CC(=O)Nc1cccc(C#Cc2cncnc2Nc2ccc(OCc3cccc(F)c3)c(Cl)c2)n1 | -0.69% |
| Fc1cccc(COc2ccc(Nc3ncnc4sc(-c5cccs5)cc34)cc2Cl)c1 | 0.07% |
| CN1CCC(C(=O)Nc2n[nH]c3nnc(-c4ccccc4)cc23)CC1 | 0.8% |
| COc1cc2ncn(-c3cc(O[C@H](C)c4ccccc4Cl)c(C(N)=O)s3)c2cc1OC | 1.41% |
| COc1cc2ncn(-c3cc(O[C@@H](C)c4ccccc4Cl)c(C(N)=O)s3)c2cc1OC | 0.32% |
| NC(=O)c1ccc(-c2nc(-c3ccccn3)c(-c3ccc4c(c3)OCO4)[nH]2)cc1 | 0.43% |
| CC(C)=Cc1cccc2c1/C(=N/Nc1ccc(S(N)(=O)=O)cc1)C(=O)N2 | 0.31% |
| COC(=O)Nc1nc2cc(Oc3ccc(NC(=O)Nc4cccc(C(=O)O)c4)cc3)ccc2[nH]1 | -2.71% |
| N#Cc1c(NC(=O)c2cccc3ccccc23)sc2c1CCCC2 | 0.5% |
| Fc1cccc(COc2ccc(Nc3ncnc4cc(-c5ccc[nH]5)sc34)cc2Cl)c1 | -3.51% |
| COc1cc2c(cc1Nc1nc(N3CCc4ccccc43)c3cc[nH]c3n1)N(C(=O)CN(C)C)CC2 | 1.38% |

The molecules below were run against RAC-alpha serine/threonine-protein kinase (Homo sapiens) (UniProt P31749). Conditions: at 1 µM.

| SMILES | inhibition |
| --- | --- |
| COc1ccccc1Nc1ncc(-c2ccccc2)o1 | 1.71% |
| CN(C)c1cc2c(Nc3ccc4nc(Cc5ccccc5)[nH]c4c3)ncnc2cn1 | 0.52% |
| CCn1c(-c2nonc2N)nc2c(N3CCCC3)nccc21 | -2.19% |
| CC1=C(C(=O)Nc2ccc3[nH]ncc3c2)C(c2ccc3ccccc3c2)CC(=O)N1 (stereo unspecified) | 0.98% |
| CNC(=O)c1cncc(/C=C/c2c(Cl)cccc2Cl)c1 | -2.11% |
| Cc1ccc(NC(=O)c2ccnc(N3CCCC3)c2)cc1-c1ccc(C(=O)NCC2CC2)cc1 | -3.57% |
| NS(=O)(=O)c1ccc(N/N=C2\C(=O)Nc3ccc(C(=O)NCCc4c[nH]cn4)cc32)cc1 | 0.74% |
| O=C1NC(=O)C(N2CCc3ccccc32)=C1c1ccc(Cl)cc1 | 1.67% |
| CCn1c(-c2nonc2N)nc2c(C#CC(C)(C)O)nc(CN3CCCC3)cc21 | 54.9% |
| COc1cc2ncn(-c3cc(OCc4ccccc4C(F)(F)F)c(C(N)=O)s3)c2cc1OC | -2.44% |
| Nc1nc(-c2ccccn2)c(-c2ccc3ncccc3n2)s1 | 0.96% |
| O=C1NC(=O)C(c2ccccc2Cl)=C1Nc1cccc(O)c1 | 1.06% |
| O=C(Nc1n[nH]c2nc(-c3ccco3)c(Br)cc12)C1CC1 | 0.53% |
| COc1ccc(-c2ccncc2)cc1C(N)=O | -0.34% |
| Nc1ncnc2occ(-c3ccc(NC(=O)Nc4cc(C(F)(F)F)cc(C(F)(F)F)c4)cc3)c12 | 0.58% |
| Cc1nn(C)c2cc(N(C)c3ccnc(Nc4cccc(S(N)(=O)=O)c4)n3)ccc12 | 0.23% |
| [O-][S+]1CCN(Cc2ccc(-c3ccc4ncnc(Nc5ccc(OCc6ccccc6)c(F)c5)c4c3)o2)CC1 | -0.19% |

| SMILES | inhibition |
| --- | --- |
| Cn1cc(C=C2C(=O)Nc3cccnc32)c2ccccc21 | 0.22% |
| CC1=C(C(=O)Nc2ccc3[nH]ncc3c2)C(c2ccc(Cl)c(Cl)c2)CC(=O)N1 (stereo unspecified) | 1.46% |
| NC(=O)c1cccc(Nc2nccc(Nc3cccc4[nH]ncc34)n2)c1 | 1.84% |
| CS(=O)(=O)CCNCc1ccc(-c2ccc3ncnc(Nc4ccc(OCc5cccc(F)c5)c(C(F)(F)F)c4)c3c2)o1 | 0.54% |
| Nc1nc(-c2ccc3c(c2)C(=Cc2cc(Br)c(O)c(Br)c2)C(=O)N3)cs1 | -1.22% |
| CC(=O)Nc1cccc(C#Cc2cncnc2Nc2ccc(OCc3cccc(F)c3)c(Cl)c2)n1 | 0.42% |
| Fc1cccc(COc2ccc(Nc3ncnc4sc(-c5cccs5)cc34)cc2Cl)c1 | -0.67% |
| CN1CCC(C(=O)Nc2n[nH]c3nnc(-c4ccccc4)cc23)CC1 | 0.53% |
| COc1cc2ncn(-c3cc(O[C@H](C)c4ccccc4Cl)c(C(N)=O)s3)c2cc1OC | 2.07% |
| COc1cc2ncn(-c3cc(O[C@@H](C)c4ccccc4Cl)c(C(N)=O)s3)c2cc1OC | 1.3% |
| NC(=O)c1ccc(-c2nc(-c3ccccn3)c(-c3ccc4c(c3)OCO4)[nH]2)cc1 | 0.86% |
| CC(C)=Cc1cccc2c1/C(=N/Nc1ccc(S(N)(=O)=O)cc1)C(=O)N2 | 0.65% |
| COC(=O)Nc1nc2cc(Oc3ccc(NC(=O)Nc4cccc(C(=O)O)c4)cc3)ccc2[nH]1 | -3.33% |
| N#Cc1c(NC(=O)c2cccc3ccccc23)sc2c1CCCC2 | 0.48% |
| Fc1cccc(COc2ccc(Nc3ncnc4cc(-c5ccc[nH]5)sc34)cc2Cl)c1 | -3.04% |
| COc1cc2c(cc1Nc1nc(N3CCc4ccccc43)c3cc[nH]c3n1)N(C(=O)CN(C)C)CC2 | 1.39% |
